PubChem BioAssay AID2562 (National Center for Advancing Translational Sciences (NCATS), 2010)
Inconclusive results are not listed. Unmarked numbers belong to inactive results. Calls come from the whole dose curve; as a rule, active = well fitted curve in the direction sought with a large enough effect; inconclusive = small, poorly fitted or top-dose-only effect, or effect the other way, or another doubt; inactive = no such curve, though single readings can be large or run the other way.

target: Pyruvate kinase PKLR (Homo sapiens) (UniProt P30613); assay: Secondary LDH Assay for Activators of Human Reticulocyte Pyruvate Kinase: for Probe SAR; details: purified hPK-R, LDH-coupled NADH fluorescence kinetic; series mostly up to 58.4 µM; activity change, positive = activation: at the top concentration
Sequence (P30613 whole entry, looked up): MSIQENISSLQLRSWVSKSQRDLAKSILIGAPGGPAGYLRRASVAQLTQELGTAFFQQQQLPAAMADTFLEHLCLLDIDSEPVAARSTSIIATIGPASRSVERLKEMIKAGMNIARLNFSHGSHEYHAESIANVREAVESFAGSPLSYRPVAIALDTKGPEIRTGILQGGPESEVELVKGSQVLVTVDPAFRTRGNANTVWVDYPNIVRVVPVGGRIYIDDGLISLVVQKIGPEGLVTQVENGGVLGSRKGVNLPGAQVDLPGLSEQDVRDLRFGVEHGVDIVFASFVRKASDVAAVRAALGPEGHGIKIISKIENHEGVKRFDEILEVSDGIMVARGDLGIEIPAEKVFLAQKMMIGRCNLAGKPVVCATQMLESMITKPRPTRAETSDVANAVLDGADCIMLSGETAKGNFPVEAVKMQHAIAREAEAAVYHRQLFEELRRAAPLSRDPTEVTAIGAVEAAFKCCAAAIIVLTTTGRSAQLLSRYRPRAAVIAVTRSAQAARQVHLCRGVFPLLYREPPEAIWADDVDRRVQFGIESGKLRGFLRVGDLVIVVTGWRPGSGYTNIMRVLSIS
Excerpt: NIH Chemical Genomics Center [NCGC] Wael M. Rabeh, Lyudmila Nedyalkova and Hee-Wan Park [Structural Genomics Consortium, 100 College St. Toronto, Ontario, Canada] NCGC Assay Overview: Human pyruvate kinase reticulocyte (hPK-R) enzyme was supplied as a highly purified (>95% pure) preparation from Structural Genomics Consortium in Toronto (Ontario, Canada) and a secondary assay was used to evaluate compounds. This assay couples the formation of pyruvate from hPK-R using lactate dehydrogenase (LDH) and NADH. The depletion of NADH is followed in a fluorescent-based kinetic assay that follows the formation of pyruvate to lactate, as catalyzed LDH. Pyruvate kinase substrates, PEP and ADP, were present in the assay at 0.1 mM and 4 mM respectively. In this kinetic assay initial rates were determined by following the fluorescence of NADH depletion.
NCGC Assay Protocol Summary: Three uL of substrate mix (final concentration, 50 mM Tris-Cl pH 8.0, 200 mM KCl, 15 mM MgCl2, 0.1 mM PEP, 4.0 mM ADP, and 0.2 mM NADH) was dispensed into black-solid 1536 well plates. 23 nL of compounds were delivered by a pin tool and 1 uL of enzyme mix (final concentrations, 10 nM hPK-R and 1 uM of LDH) was added. Plates were immediately placed in ViewLux (Perkin Elmer) and NADH fluorescence was determined at 30 second exposure intervals for between 3 and 6 minutes. Data were normalized to the uninhibited and EC100 activation using known activators such as fructose-bis-phosphate.

Row | Compound | activity change, positive = activation
1 | COc1ccc(OC2=NS(=O)(=O)c3ccccc32)cc1 | 12.6%
2 | O=C1c2ccccc2C(=O)N1c1noc2ccccc12 | 2.08%
3 | COc1cccc(N2C(=O)c3ccccc3C2=O)n1 | 8.18%
4 | Cc1ccc(NS(=O)(=O)c2cccc(Cl)c2)cc1C | 14.8%
5 | O=C1CCc2cc(S(=O)(=O)Nc3cccc4ccccc34)ccc2N1 | 18.3%
6 | Cc1cc(C)n2c(Nc3ccccc3)c(-c3ccc(C)o3)nc2n1 | 3.71%
7 | Cc1ccc(NC(=O)c2ccc3c(c2)CCC(=O)N3)cc1C | -10.1%
8 | O=C1CCc2cc(S(=O)(=O)Nc3ccc(-c4ccccc4)cc3)ccc2N1 | -1.35%
9 | Cc1ccc(NS(=O)(=O)c2ccc3c(c2)CCC(C)(C)O3)cc1C | 7.9%
10 | O=C1NS(=O)(=O)c2ccccc21 | -1.26%
11 | COc1ccc(S(=O)(=O)Nc2ccc(C)c(C)c2)cc1 | 16.3%
12 | CC(=O)Nc1ccc(S(=O)(=O)Nc2ccc(C)c(C)c2)cc1 | 2.28%
13 | O=C1c2ccccc2C(=O)N1c1cccc2ncccc12 | 3.78%
14 | CCNc1cccc(S(=O)(=O)N2CCN(S(=O)(=O)c3ccc4c(c3)OCCO4)CC2)c1 | -1.39%
15 | Cc1ccc(NS(=O)(=O)c2cc3c(cc2Cl)NC(=O)CO3)cc1C | 16.5%
16 | Cc1ccc(NS(=O)(=O)c2ccc3c(c2)CCC(=O)N3)cc1 | 4.72%
17 | COc1ccc(Nc2c(-c3ccc(C)o3)nc3ccccn23)cc1 | 6.46%
18 | COc1ccccc1N1C(=O)c2ccccc2C1=O | 8.45%
19 | Nc1cccc(S(=O)(=O)N2CCCN(S(=O)(=O)c3ccc4c(c3)OCCO4)CC2)c1 | 25.1%
20 | COc1cccc(Cn2ncc3c4sc(S(C)=O)cc4n(C)c3c2=O)c1 (stereo not given) | 11.4%

Row | Compound | activity change, positive = activation
21 | Cc1cc(N2C(=O)c3ccccc3C2=O)n[nH]1 | 7.37%
22 | CNc1cc2c(cc1S(=O)(=O)Nc1ccc(C)c(C)c1)CCC(=O)N2 | 14%
23 | O=C1c2ccccc2C(=O)N1c1ccc2ccccc2n1 | -3.58%
24 | Cc1ccc(OC2=NS(=O)(=O)c3ccccc32)cc1 | 6.1%
25 | O=C1c2ccccc2C(=O)N1c1ccc2ncccc2c1 | 0.155%
26 | Cc1ccc2nc(-c3ccc(C)o3)c(NC3CCCC3)n2c1 | -15.8%
27 | Cc1ccc(NS(=O)(=O)c2cc3c(cc2N2CCCCC2)NC(=O)CC3)cc1C | 1.75%
28 | COc1cccc(Cn2ncc3c4sc(SC)cc4n(C)c3c2=O)c1 | 25.1%
29 | Cc1ccc2nc(-c3cccs3)c(Nc3ccccc3)n2c1 | -11.4%
30 | Cc1ccccc1OC1=NS(=O)(=O)c2ccccc21 | 4.32%
31 | O=C1c2ccccc2C(=O)N1c1cccc2ccncc12 | -0.363%
32 | Cc1ccccc1NS(=O)(=O)c1ccc2c(c1)CCC(=O)N2 | 4.32%
33 | O=C1CCc2cc(S(=O)(=O)Nc3cccc(-c4ccccc4)c3)ccc2N1 | 0.369%
34 | O=S1(=O)N=C(Oc2ccc(Cl)cc2)c2ccccc21 | 11.9%
35 | COc1cccc(N2C(=O)c3ccccc3C2=O)c1 | 10.9%
36 | O=C1CCc2cc(S(=O)(=O)Nc3cccc(F)c3)ccc2N1 | 10.9%
37 | Cc1ccc2nc(-c3ccc(C)o3)c(Nc3ccc4c(c3)OCO4)n2c1 | 2.48%
38 | O=C1CCc2cc(S(=O)(=O)Nc3cccc(Cl)c3)ccc2N1 | 1.31%
39 | Cc1ccc(NS(=O)(=O)c2ccc3c(c2)CC(=O)N3C)cc1C | 3.66%
40 | O=C1c2ccccc2C(=O)N1c1cccc(=O)[nH]1 | 16.3%
